# Source: the supplement of paper PMC3334620
# In all, about 33,000 sequences were measured (“E-score (-0.5 to 0.5)”: median about -0.013, highest 2% from about 0.3 on). This is one part of a sample in which the highest values are shown more often than they occur.
# Target: T1, Msn1 (UniProt P22148)
# T1 sequence: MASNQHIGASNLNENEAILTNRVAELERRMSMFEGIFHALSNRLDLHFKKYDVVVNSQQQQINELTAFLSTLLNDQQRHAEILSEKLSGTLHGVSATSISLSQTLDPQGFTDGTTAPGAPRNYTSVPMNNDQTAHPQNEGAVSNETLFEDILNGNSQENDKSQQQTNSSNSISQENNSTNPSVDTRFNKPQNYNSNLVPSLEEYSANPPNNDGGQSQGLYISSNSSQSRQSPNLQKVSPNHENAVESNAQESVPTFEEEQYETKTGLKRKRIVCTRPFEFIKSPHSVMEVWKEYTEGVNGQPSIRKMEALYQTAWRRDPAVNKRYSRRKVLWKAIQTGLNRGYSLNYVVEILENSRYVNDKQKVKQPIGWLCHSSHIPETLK
# Assay: PBM E-score (8-mer binding enrichment) (E-score (-0.5 to 0.5)); higher = stronger / more preferred TF binding
# Conditions: protein concentration: 200 nM; construct: GST-full length
# How it was run: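 Bound GST-tagged yeast transcription factors, applied at about 100-200 nM to double-stranded universal all-10-mer Agilent arrays, were detected with fluorescent anti-GST. Scans were normalised with masliner. A modified Wilcoxon-Mann-Whitney statistic, the E-score, was assigned to each ungapped eight-base word pooled with its reverse complement by the Universal PBM Analysis Suite.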
row,Sequence,PBM E-score
1,CCATGTCC,0.434
2,AAGTTGAT,0.016
3,ATGGCTGA,-0.133
4,AGGGGGCC,-0.412
5,CTCGGACC,0.165
6,CATTGTAC,0.0768
7,CCAAATAC,-0.058
8,AGGACTAG,0.273
9,AAATTAAT,0.199
10,CTCGGTAC,0.0483
11,ACTGTTAC,-0.0545
12,AAAGTCCA,0.378
13,CAGGACAA,0.481
14,CCATAGAG,0.0389
15,GAGGACAA,0.466
16,CTGTGTCC,0.439
17,GATCGGCC,-0.0564
18,TCACATAA,-0.0221
19,ATCATGTC,0.278
20,CTTTGTAA,0.168
21,AAAGTCCT,0.427
22,CCTTGTCC,0.449
23,CCGAGATC,0.0634
24,GGTTAGAC,0.076
25,AAGCGGAC,0.014

row,Sequence,PBM E-score
1,CGGTACAA,0.311
2,AGCGAAAG,0.00846
3,GCGAGGAC,0.0256
4,CACATTGC,0.115
5,CGCCAGGC,-0.174
6,GCCGCCTA,-0.173
7,ATAATGTA,0.139
8,ACAGACAT,0.399
9,CAGACACA,0.28
10,GAAGTAGC,-0.206
11,CCGGTACA,0.319
12,TTGGAAAA,0.0431
13,ATACAATC,-0.0273
14,ATATTGTC,0.427
15,AACGGACA,0.344
16,CAACGACA,0.307
17,CAGAATGA,0.0577
18,AATCTGGT,0.0578
19,CGTGGACC,-0.0578
20,AGACATCT,0.29
21,GATACAAC,0.212
22,TTCCGAAA,0.0799
23,TAGACAGA,0.177
24,CTATTAAA,0.179
25,CTTCACTA,-0.0698

row,Sequence,PBM E-score
1,AACAAGAC,0.135
2,ATTTGCAA,0.103
3,AAGTGTCC,0.366
4,CCAAATGG,0.169
5,TGTATCAA,0.325
6,TACACAAA,0.205
7,CATTTGGC,0.0384
8,ATACAAAT,0.335
9,GATTGCTA,-0.0824
10,CTACAATA,0.0926
11,AGGGAGGG,-0.283
12,AGGGACAT,0.488
13,CGTGTCCA,0.424
14,AATGTCAC,0.381
15,CAGTTGTA,0.069
16,CAACCATC,-0.177
17,TAATGTCA,0.259
18,ACCTCGAG,-0.0305
19,ATTTGTAC,0.46
20,ACTAGACG,0.112
21,GCCGGTAA,0.146
22,AGATTGTG,-0.0281
23,AAGGACCT,0.0694
24,GGAGACCA,-0.0845
25,ACGATAGT,0.0402

row,Sequence,PBM E-score
1,CGCAAACA,0.143
2,TCATATGA,0.297
3,GCGGTACA,0.0441
4,ACAAGTCA,0.0996
5,AATGTATA,0.323
6,GCTGTCCA,0.159
7,AAGCTGGT,-0.026
8,TAAGAAAA,0.00824
9,CATATGAC,0.143
10,GACTCATC,-0.0489
11,CTATCGCA,-0.201
12,CGCGGACC,0.0148
13,ACAGGACG,0.0345
14,CTATGGAC,0.257
15,AGAAAACA,0.108
16,ATCGCCTC,-0.0571
17,CCCAGGAC,0.0729
18,ACCGTCTA,-0.11
19,TACGGAAA,0.17
20,ATTAATTA,0.0938
21,ATTTCTCG,0.255
22,CGTCACAA,0.137
23,CGGACGAG,0.0588
24,AGTACTAA,0.121
25,CGACAAAA,0.423

row,Sequence,PBM E-score
1,GAGAGTTA,-0.0018
2,TCTTTCCA,-0.0394
3,CTAGCGCA,-0.153
4,TCAGACAA,0.367
5,AGCACACG,-0.0792
6,CAGGTTGC,0.0156
7,CGGCCGAC,0.194
8,ACAAAAAA,0.225
9,CCGCTGAG,0.00458
10,CGGACCAG,-0.125
11,ATGCCAAC,0.0264
12,GGACTTCA,0.0504
13,AAAAAGTG,-0.0627
14,CACCCACA,-0.132
15,AGTTGTCC,0.441
16,GCCGACAA,0.117
17,AATTGTCC,0.488
18,AAATTAAC,0.0769
19,AACCACAA,0.042
20,GCATTGAA,-0.0579
21,ACGACATG,0.364
22,AACCTCGT,-0.0168
23,CAGAGACA,0.204
24,CTCTTACC,0.0706
25,GTGATTGA,0.128

row,Sequence,PBM E-score
1,ATGTCCAC,0.446
2,GACTCCTC,-0.149
3,GTTGTCGA,0.00891
4,ATGTCCCG,0.474
5,CGGTGTCC,0.304
6,ACAACGGA,0.304
7,CTAGTACC,-0.0261
8,GGGGGACA,0.287
9,ATGTCCCC,0.479
10,AGTATCAA,0.217
11,CCAAAAGC,0.0259
12,CGTATTGA,-0.0137
13,GCATAAAA,0.128
14,GACATGGA,0.342
15,ATGCGTGC,-0.0193
16,CTCAGTCA,-0.173
17,CGCTGACG,-0.24
18,CCCAACGC,0.0471
19,CGCGTGTA,0.114
20,GAATTGGC,-0.278
21,GGACACCC,-0.0113
22,AAGGTCCA,-0.0265
23,GTGGGATA,-0.0948
24,AACATGTT,-0.0343
25,AACGGACT,-0.00389

row,Sequence,PBM E-score
1,GAGACATA,0.448
2,AACATGAC,0.0901
3,ATATGTAA,0.131
4,CTTTGCTA,-0.0573
5,TGTAGACA,0.261
6,TGGTACAA,0.386
7,TGTGACAA,0.377
8,ATTTCGCA,0.201
9,ACCGCCAG,-0.04
10,AAAGTCCC,0.344
11,GCTCGAAA,-0.00351
12,ATGTCCGA,0.475
13,CAGGGACG,0.165
14,AAGGCTAG,0.0752
15,AAGTGATA,-0.052
16,GGACTTAC,0.273
17,CCAATAGC,-0.0522
18,GCAATGAA,0.0712
19,AACATTTA,0.252
20,AAACCTTC,-0.288
21,TCCTTGCA,0.0515
22,AGGGGACG,-0.0829
